Screening results: PubChem BioAssay, National Center for Advancing Translational Sciences (NCATS)
In the library only some 10% were active in any assay of this set; here they are far more common.
BAZ2B inh = blocks human BAZ2B; Q9UIF8; AlphaScreen BAZ2B-H3K14Ac peptide displacement; Potency, µM (doses to about 114 µM), inactives show at the highest dose activity change, negative = inhibition, most hits filed as inhibitors; hit rate 4.4% among 360,000; note: potency is the fitted concentration of half-maximal effect; % is set by controls: 0 for no effect and ±100 for the full control effect; nearly all actives have a fitted effect of over 60% in size
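AlphaScreen displacement: compounds (up to 110uM) incubated 30 min at room temperature with a preformed 50 nM BAZ2B/50 nM biotinylated H3K14Ac peptide complex in PBS pH 7.4 with Tween-20. Donor and acceptor beads at 10 ug/mL final added, 20 min light-protected before reading.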
G9a block = G9a (human) methyltransferase inhibition; Potency, µM (series often up to 102 µM), without a hit: top-dose activity, negative = inhibition, hits mostly inhibitors; hit rate 8.8% among 350,000; Q96KQ7; G9a H3K9 monomethylation, AlphaScreen, 2 h; note: potency is the fitted concentration of half-maximal effect; % is set by controls: 0 for no effect and ±100 for the full control effect; nearly all actives have a fitted effect of over 75% in size
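Enzyme 20 nM + cpd, 15 min RT; add b-H3K9 pep 500 nM / SAM 20 uM; 2 h RT; anti-H3K9me1 Ab 0.5 ug/mL + SA donor / anti-rabbit acceptor beads 20 ug/mL each, 10 min; AlphaScreen read.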
CtBP-E1A inh = blocks the CtBP interaction with E1A. AlphaScreen GST-E1A/His-CtBP binding, 1536-well; hits give low values. activity change, % (concentration not given with the values). hit rate 0.49% among 340,000; in the data active = activity change below about -65%; inconclusive = mostly about -30% to -63%; note: % is set by controls: 0 for no effect and ±100 for the full control effect
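GST-E1A and His-tagged CtBP (125 nM each as 5X stock) were preincubated with pin-transferred compound for 2 h at 37 °C in the dark, then glutathione donor and nickel acceptor beads were added for 1 h before AlphaScreen reading.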
Six1-Eya2 blk = Six1/Eya2 interaction inhibition; AlphaScreen GST-Six1/His-Eya2 binding, biochemical; hits give low values; activity change, % (concentration not given with the values); Q15475+O00167; hit rate 0.56% among 360,000; in the data active = activity change below about -65%; inconclusive = mostly about -30% to -63%; note: % is set by controls: 0 for no effect and ±100 for the full control effect
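Compounds are tested against tagged Six1 and Eya2 proteins bridged by glutathione donor and nickel acceptor beads; after a one-hour incubation at 37 °C without light, AlphaScreen emission is recorded.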
HP1b chromo inh = blocks HP1-beta chromodomain binding to methylated histone tails | P83916 | AlphaScreen HP1-beta / biotin-H3K9me3 peptide binding | Potency, µM (series often up to 114 µM), without a hit: at the top dose activity change, negative = inhibition, usual class: inhibitors | hit rate 0.56% among 390,000 | AID 540317; note: potency is the fitted concentration of half-maximal effect; nearly all actives have a fitted effect of over 70% in size
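HP1-beta protein (50 nM final) preincubated 30 min at room temperature with biotinylated H3(1-18)K9me3 peptide (50 nM) in PBS pH 7.4, 0.01% Tween-20, then compound added for 30 min. AlphaScreen streptavidin donor/nickel chelate acceptor beads (10 ug/mL final), 30 min dark, luminescence read.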
JMJD2A Tudor = inhibitors of human JMJD2A Tudor domain | AlphaScreen JMJD2A-Tudor / H3K4me3 peptide binding | AID 504339 | hit rate 4.4% among 390,000 | Potency, µM (series often up to 114 µM), without a hit: at the highest dose activity change, negative = inhibition, most hits filed as inhibitors; note: potency is the fitted concentration of half-maximal effect; % is set by controls: 0 for no effect and ±100 for the full control effect; nearly all actives have a fitted effect of over 50% in size
* = called active by the depositor; ? = inconclusive; . = not tested or not shown; [ ] = remark or other dose. Unless noted, calls come from the whole dose curve; as a rule, active = well fitted inhibition curve with a large enough effect; inconclusive = small, poorly fitted or top-dose-only effect; inactive = no such curve, though single readings can be large or run the other way.

SMILES	BAZ2B inh	G9a block	CtBP-E1A inh	Six1-Eya2 blk	HP1b chromo inh	JMJD2A Tudor
COc1ccccc1Oc1ccc(-c2cnc3ccccc3n2)cc1[N+](=O)[O-]	-37.8%	?	-14.2	-24.9	-9.1%	-25.4%
O=C1c2cccc3c([N+](=O)[O-])ccc(c23)C(=O)N1Cc1cccnc1	39.8µM*	?	0.0	-16.6	?	-21.1%[57.1 µM]
Cc1ccc2c(c1)nc(SCC(O)c1ccc(Br)cc1)n2C (configuration not stated)	-3.4%	-22.0%[59 µM]	.	.	22.2%	-9.4%
O=C(Cc1ccc(S(=O)(=O)N2CCCC2)s1)N1CCN(c2ccccc2)CC1	.	?	-10.5	5.8	11.7%	-5.8%
CC1=NN(c2ccccc2)C(=O)C1C=Nc1ccc(N(C)C)cc1 (configuration not stated)	35.5µM*	.	?	?	?	44.7µM*
CCc1ccc(C2CC(c3ccccc3Cl)Nc3nc(N)nn32)cc1 (configuration not stated)	-12.7%	11.2µM*	-3.8	-8.0	31.5%	-26.1%
COc1ccc(CCNC(=O)Cn2nnc3ccccc3c2=O)cc1	12.0%	70.8µM*	9.3	14.9	19.8%	-9.6%
CCCN1CCN(CCNC(=O)Nc2cc(OC)cc(OC)c2)CC1	-10.3%	2.1%[59 µM]	.	.	15.5%	-16.0%
COc1ccc(Nc2ncnc3sccc23)cc1	-7.1%	44.7µM*	-16.0	-1.9	-1.7%	-9.2%
CC(=O)Nc1ccc(NS(=O)(=O)c2c(C)nc3sccn3c2=O)cc1	-3.4%	-4.4%[59 µM]	.	.	54.7%	6.6%
COCCN=c1scc(-c2cccs2)n1/N=C(\C)c1ccco1	10µM*	31.6µM*	-5.3	?	?	50.1µM*
CCN1CCN(c2ccc(NC(=O)c3ccccc3F)cc2Cl)CC1	?	3.6%[59 µM]	5.4	1.6	11.5%	-23.3%
Cc1cccc(CNC(=O)C2CCN(S(=O)(=O)c3cccc4nonc34)CC2)c1	-0.5%	5.7%[59 µM]	.	.	25.5%	-6.3%
C=CCSC1=C(C#N)C(c2cccc(OC)c2)CC(=O)N1 (configuration not stated)	4.7%	44.7µM*	-0.9	1.1	-6.3%	-8.2%
Cc1cc(Cl)c(OCCCNCc2ccccc2)c(Br)c1	?	11.2µM*	5.3	1.2	-19.9%	?
COC(=O)/C(=N/Nc1ccc(C)cc1)N1CCCc2ccccc21	?	44.7µM*	-6.4	-19.9	-5.8%	?
COc1ccc(/C=C2\SC(=S)N(CCCC(=O)N3CCN(C)CC3)C2=O)cc1	?	?	-24.7	?	?	?
Cc1ccc(C)c(NC(=S)/C(=C(\[O-])c2ccc(OC(F)F)cc2)[n+]2ccccc2)c1	?	39.8µM*	-1.5	7.9	15.1%	-7.7%
CC(=O)c1nc2ccccc2n1S(=O)(=O)c1ccc(Cl)cc1	56.2µM*	-118.8%	-2.4	5.6	28.2%	-24.4%
COc1ccccc1CN1CCN(Cc2ccc3ccccc3c2)CC1	22.4µM*	7.94µM*	.	-12.5	?	8.91µM*
O=C1c2ccccc2C(=O)N1Cc1ccncc1	.	.	.	.	.	-12.9%
CC1=C(C)C[C@@]23CCCN2C(=O)CCC[C@H]3C1	.	21.3%[135 µM]	.	.	.	.
COc1ccc(C2=CC(c3cc(OC)c(OC)c(OC)c3)NC(=S)N2)cc1 (configuration not stated)	-27.7%	6.31µM*	-0.2	-1.9	-16.2%	-19.1%[11.4 µM]
O=C1Nc2ccccc2Oc2cc(Oc3ccccc3)ccc21	44.7µM*	?	.	.	?	50.1µM*
O=C(COC(=O)CSc1ccc([N+](=O)[O-])cc1)NC1CCCCCCC1	-7.8%	44.7µM*	-11.2	5.0	?	?
SMILES	BAZ2B inh	G9a block	CtBP-E1A inh	Six1-Eya2 blk	HP1b chromo inh	JMJD2A Tudor
CCOC(=O)C1CCCN(Cc2ccc(OCc3ccccc3)cc2)C1 (configuration not stated)	38.3%	.	.	5.7	?	?
Nc1ccc(Oc2ccc([N+](=O)[O-])cc2[N+](=O)[O-])cc1	-5.1%	?	-11.9	-10.6	?	?
Cc1nc(N2CCOCC2)c2c(C(=O)Nc3cccc(C(F)(F)F)c3)c(C)oc2n1	6.4%[57.1 µM]	-6.7%[59 µM]	.	.	28.9%	-3.9%
CC1CN(C(=O)C(C)N2CCN(c3ccccc3Cl)CC2)CC(C)O1 (configuration not stated)	11.3%	5.0%	3.9	4.9	36.6%	6.7%[57.1 µM]
O=C(CCNS(=O)(=O)c1ccc2c(c1)CCN2C(=O)C1CC1)Nc1ccc(Cl)cc1	-1.4%	-1.5%[59 µM]	.	.	17.8%[57 µM]	-14.5%
COc1ccccc1Cn1c(C2CC(=O)N(c3ccccc3OC)C2)nc2ccccc21 (configuration not stated)	-16.0%	-32.0%[59 µM]	.	.	16.7%	-19.9%
CCOc1ccc(-n2ccnc(SCC(=O)NCc3cccc(OC)c3)c2=O)cc1	-1.4%	-30.1%	11.5	-4.7	32.9%	-14.5%
Cc1cccc(NC(=S)NNC(=O)c2cccc([N+](=O)[O-])c2)c1	?	20µM*	-10.3	-1.5	0.7%	-23.8%
Cc1ccc(C2CC2C(=O)NNC(=S)Nc2ccc(Cl)cc2)cc1 (configuration not stated)	-7.8%	25.1µM*	-12.7	-1.4	-17.7%	-28.4%
COC(=O)CSC1=C(C#N)C(c2cccc(OC)c2)CC(=O)N1 (configuration not stated)	-5.8%	70.8µM*	1.4	-3.2	48.7%	-5.7%
CCN1CCc2c(sc(NC(=S)NC(=O)c3ccccc3)c2C#N)C1	?	16.6%[0.0925 µM]	-17.2	-6.7	?	50.1µM*
CN(C)c1ccc(N2C(=NC(=O)C3CCCO3)SC3CS(=O)(=O)CC32)cc1 (configuration not stated)	?	44.7µM*	2.1	3.4	8.6%	?
O=C(Oc1nsnc1N1CCOCC1)c1ccccc1	-4.2%	35.5µM*	4.7	6.7	-23.4%	-34.6%
CCOc1cc(C#N)c(NC(=O)c2cccc(S(=O)(=O)N3CCOCC3)c2)cc1OCC	?	-42.1%[59 µM]	.	.	19.8%	-8.2%
Cc1cc(C)c2c(=O)[nH]c(SCC(=O)c3ccc(C)c(C)c3)nc2n1	-12.9%	50.1µM*	-17.2	-18.8	24.2%	2.0%
CC(C)NC(=O)CCCOc1ccc(Cl)cc1Cl	-4.2%	13.8%	7.9	1.6	31.4%	-5.4%
O=C(c1ccccn1)N(Cc1cc2ccccc2[nH]c1=O)C1CCCCC1	10.4%	0.9%	1.5	-6.0	11.3%	-4.7%
CCN(CC)S(=O)(=O)c1cccc(NC(=O)CN(C)Cc2cccc(OC)c2)c1	50.1µM*	-115.3%[12.7 µM]	-23.2	13.4	22.4µM*	1.58µM*
COc1ccc(CCNC(=O)c2cnc3sc(N4CCC(C)CC4)nn3c2=O)cc1OC	3.0%	-1.4%[59 µM]	.	.	6.1%	-14.6%
COc1ccc(NC(=O)C(c2ccc(OC)cc2)N(C)C(=O)CC2NC(=O)NC2=O)cc1 (configuration not stated)	1.5%	7.6%	6.4	34.8	27.2%	-17.2%
